Measured values taken from PubChem BioAssay AID590 (National Center for Advancing Translational Sciences (NCATS), 2007).
“And” between values parts separate entries of the source, which are not always exact repeats. Equal entries are not always repeated. About 6,500 (11%) of roughly 59,000 compounds were called active. About 15% were inconclusive and are not listed. Rule as the data show it: active = max dye-equivalent concentration above about 10 nM; inconclusive = mostly about 1.1 nM to 9.6 nM; inactive = weaker than that. Only a selection was taken, and actives are over-represented in it overall.

Assay: qHTS Assay for Spectroscopic Profiling in A350 Spectral Region
Conditions: Compound autofluorescence, 340/450 nm, Alexa 350 dye-equivalents; stronger effect = higher value

| SMILES | max dye-equivalent concentration |
| --- | --- |
| O=C(Cn1c(-c2ccc(Cl)cc2)noc1=O)N1CCN(c2ccccc2F)CC1 | inactive |
| Cc1cccc(-n2ncc3c(N4CCc5ccccc54)ncnc32)c1 | 1.5e-08 M (active) |
| Cc1ccc2c(NC(=O)C3CC3)cccc2n1 | inactive |
| O=C(NCCc1ccccn1)c1ccc(COc2ccccc2)o1 | inactive |
| Cc1ccc(C(=O)NC2CCN(C(=O)N3CCOCC3)CC2)cc1 | inactive |
| CN(C(=O)COc1ccccc1)c1nnc(-c2ccncc2)s1 | inactive |
| CCSc1nc2c(c(=O)[nH]1)C(c1cccnc1)C(C(=O)OC(C)C)=C(C)N2 (stereo not given) | 1.2e-08 M (active) |
| O=C(CSc1nnc(-c2cnccn2)n1Cc1ccco1)c1ccc(Cl)c(Cl)c1 | inactive |
| COc1ccc(C2OC(=O)CC2C(=O)NC(C)C)cc1 (stereo not given) | inactive |
| O=S(=O)(NCc1ccccc1Cl)c1cnc[nH]1 | inactive |
| O=C(c1cc(C(F)(F)F)cc(C(F)(F)F)c1)N1CCC2(CCCN(Cc3ccncc3)C2)CC1 | inactive |
| COc1ccccc1-n1cnc2cc(NS(=O)(=O)c3ccccc3)ccc21 | inactive |
| O=C(c1cccnc1NCc1ccccc1)N1CCOCC1 | inactive |
| Cc1ccc2c(c1)sc1ncc(NC(=O)c3ccccc3)c(=O)n12 | 6.5e-08 M (active) |
| CCN(Cc1ccncc1)C(=O)[C@@H](CO)c1ccccc1 | inactive |
| CC(C(=O)N1CCOCC1)N1c2cccc3cccc(c23)S1(=O)=O (stereo not given) | 8e-08 M (active) |
| O=C(Nc1ccccc1F)c1cc(S(=O)(=O)N2CCCCC2)cs1 | inactive |
| COc1ccccc1CNC(=O)C1CCN(c2nc3ccccc3o2)CC1 | inactive |
| COc1ccc(-n2ncc3c(N4CCCc5ccccc54)ncnc32)cc1 | 2.5e-08 M (active) |
| CC(=O)N1CSCC1C(=O)O (stereo not given) | inactive |

| SMILES | max dye-equivalent concentration |
| --- | --- |
| O/N=C(\c1ccc2c(c1)OCCO2)C1CCCCC1 | inactive |
| Cc1ccc(S(=O)(=O)NC(=O)NN2C[C@H]3CCC[C@@H]3C2)cc1 | inactive |
| CCOc1cc2c(cc1OCC)C(C(=O)O)C(c1ccc(OC)c(O)c1)N(C)C2=O (stereo not given) | inactive |
| COc1ccc(-n2c(SCC(=O)OC(C)C)nnc2-c2ccccn2)cc1 | inactive |
| COc1cccc(Cn2c(=O)cnc3cncnc32)c1 | inactive |
| CCOC(=O)CN(C)Cc1c[nH]c2ccccc12 | inactive |
| Cc1cc(C)n2nc(C(=O)Oc3ccc4c(c3)OCO4)nc2n1 | inactive |
| O=C(O)C1CC(=O)N(Cc2cccnc2)C1 (stereo not given) | inactive |
| O=C(c1ccc([N+](=O)[O-])cc1)[C@@H](Br)[C@@H](Br)c1ccnc2ccccc12 | inactive |
| CSc1cccc(NC(=O)CSc2ccccc2)c1 | inactive |
| CC(=O)NC1=NC(=O)CS1 | inactive |
| COc1c(C)c2c(c(O)c1C/C=C(\C)CCC(=O)O)C(=O)OC2 | 6e-08 M (active) and 1.6e-08 M (active) |
| OCCN1CCN(CC/C=C2\c3ccccc3Sc3ccc(C(F)(F)F)cc32)CC1 | inactive |
| Cc1ccc(C)n1C(Cc1ccccc1)C(=O)O (stereo not given) | 1.3e-08 M (active) |
| O=C1C=C(NCCNc2c(F)c(F)c(CO)c(F)c2F)CCC1 | inactive |
| Cc1cc(C)n(-c2nc(SCC(=O)N3CCCC3)c3c4c(sc3n2)CCCC4)n1 | inactive |
| COCCOC(=O)C1=C(C)NC(=O)CC1c1cc2c(cc1Br)OCO2 (stereo not given) | inactive |
| Cc1ccc(Oc2ccc(N)cc2)cc1 | inactive |
| O=C(Nc1cc(C(F)(F)F)ccc1Cl)c1cc(C2CC2)on1 | inactive |
| Cc1nc(SCC(=O)Nc2cc(C)on2)c2c(C)c(C)sc2n1 | inactive |
